{"source": "PubChem BioAssay AID624296", "about": "(National Center for Advancing Translational Sciences (NCATS), 2012)", "note": "Among all 350,000 compounds or so, about 9,900 (2.8%) were called active. Roughly 15% stayed inconclusive and do not appear here. The call rests on the fitted dose curve; in most records, active means well fitted activation curve with a large enough effect; inconclusive means small, poorly fitted or top-dose-only effect; inactive means no such curve, though single readings can be large or run the other way. The entries come from a sample that favours actives as a whole. Potency means the concentration at half of the fitted maximal effect."}
{"assay": "A quantitative high throughput screen for small molecules that induce DNA re-replication in MCF 10a normal breast cells; further: nearly all actives have a fitted effect of over 50% in size; on activity, positive = re-replication: % of control where 0% means no effect.", "details": "MCF 10A DNA re-replication, Hoechst nuclear intensity, 48 h; series mostly up to 46.1 µM; activity, positive = re-replication: at the top concentration"}
{"smiles": "CCOC(=O)N1CCN(C(=O)C2CCCN(c3ncnc4c3sc3cccc(F)c34)C2)CC1", "note": "(configuration not stated)", "activity, positive = re-replication": "8.33% (inactive)"}
{"smiles": "CCOC(=O)c1c(-c2ccccc2)oc2cc(Br)c(O)cc12", "Potency": "16.4 µM (active)"}
{"smiles": "O=C(CSc1cccc[n+]1[O-])c1ccc(-c2ccccc2)cc1", "Potency": "8.2 µM (active)"}
{"smiles": "O=C1OCC2=C1C(c1ccc(Cl)cc1)c1cc3c(cc1O2)OCO3", "note": "(configuration not stated)", "activity, positive = re-replication": "29.5% (inactive)"}
{"smiles": "COc1ccc(CNC(=O)c2ccc(NS(=O)(=O)c3ccc4[nH]c(=O)[nH]c4c3)cc2)cc1OC", "activity, positive = re-replication": "-5.27% (inactive)"}
{"smiles": "COc1ccccc1/C=N/Nc1nc(C)c(C(C)=O)s1", "activity, positive = re-replication": "5.97% (inactive)"}
{"smiles": "COc1cc(/C=C(\\C#N)c2nc3ccccc3[nH]2)ccc1O", "activity, positive = re-replication": "19.5% (inactive)"}
{"smiles": "Cc1cc(C)c(C#N)c(SCC(=O)N(CC(C)C)C2CCS(=O)(=O)C2)n1", "note": "(configuration not stated)", "activity, positive = re-replication": "0.222% (inactive)"}
{"smiles": "CCCOc1ccc(Cn2ccnc2)cc1[N+](=O)[O-]", "activity, positive = re-replication": "4.34% (inactive)"}
{"smiles": "C=CC[C@@H](CC(=O)N[C@H](CO)Cc1ccccc1)C(=O)N[C@@H](COC(=O)[C@@H](CC=C)Cc1ccc(F)cc1)Cc1c[nH]c2ccccc12", "activity, positive = re-replication": "3.99% (inactive)"}
{"smiles": "CCOC(=O)C1=C(CC)Nc2ccccc2N=C1N", "activity, positive = re-replication": "-1.41% (inactive)"}
{"smiles": "CCOC(=O)c1c(-c2ccccc2)oc2cc(Br)c(O)c(C=O)c12", "Potency": "2.91 µM (active)"}
{"smiles": "CCOC(=O)C1(Cc2cccc(OC)c2)CCN(C(C)COC)CC1", "note": "(configuration not stated)", "activity, positive = re-replication": "11.2% (inactive)"}
{"smiles": "N#Cc1ccccc1S(=O)(=O)N1CCN(Cc2c(O)ccc3ccccc23)CC1", "activity, positive = re-replication": "0.162% (inactive)"}
{"smiles": "Oc1cccc(CCc2ccccn2)c1", "activity, positive = re-replication": "-3.55% (inactive)"}
{"smiles": "O=C(O)c1ccccc1N=N/C(=N/Nc1cc(S(=O)(=O)O)ccc1O)c1ccccc1", "activity, positive = re-replication": "-5.64% (inactive)"}
{"smiles": "O=C(CCC(=O)N1CCN(S(=O)(=O)c2ccc(Cl)cc2)CC1)NCc1cccc(C(F)(F)F)c1", "activity, positive = re-replication": "7.94% (inactive)"}
{"smiles": "CC[C@]12c3[nH]c4cc(CCC(=O)N(C)C)ccc4c3CCN1C(=O)[C@@H](CC(=O)NCCCn1ccnc1)C[C@@H]2C(=O)N1CCN(C(=O)C2CC2)CC1", "activity, positive = re-replication": "1.8% (inactive)"}
{"smiles": "COC(=O)Cc1nc2c(N)nc(N)nc2[nH]c1=O", "activity, positive = re-replication": "-1.99% (inactive)"}
{"smiles": "O=C(O)C(c1cccs1)C1(O)CCCCC1", "note": "(configuration not stated)", "activity, positive = re-replication": "0.694% (inactive)"}
{"smiles": "COc1ccc(CCNC(=O)COC(=O)c2ncc(Cl)c(Cl)c2Cl)cc1OC", "activity, positive = re-replication": "-0.637% (inactive)"}
{"smiles": "O=C(/C=C/c1cn(-c2ccccc2)nc1-c1ccc2c(c1)OCCO2)NCCCN1CCOCC1", "activity, positive = re-replication": "10% (inactive)"}
{"smiles": "O=C1N[C@H](Cc2c[nH]c3ccccc23)COC(=O)[C@H](Cc2ccc(F)cc2)C/C=C\\C[C@H]1CC(=O)N(CCO)Cc1ccccc1", "activity, positive = re-replication": "2.57% (inactive)"}
{"smiles": "O=C(Nc1cc(C(F)(F)F)ccc1Cl)C(=O)N1CCCCC1", "activity, positive = re-replication": "-0.549% (inactive)"}
{"smiles": "Cc1ccc(CNC(=O)COC(=O)C2CCC2)cc1", "activity, positive = re-replication": "-2.9% (inactive)"}
{"smiles": "Cc1ccc(NC(=O)CCCNC(=O)c2ccc(Cl)cc2)cc1S(=O)(=O)N1CCCCC1", "activity, positive = re-replication": "29.3% (inactive)"}
{"smiles": "O=c1oc2ccccc2cc1-c1csc(Nc2ccc(O)cc2)n1", "Potency": "14.6 µM (active)"}
{"smiles": "CNC(=O)c1ccc(NC(=O)c2cccc(C(F)(F)F)c2)cc1", "activity, positive = re-replication": "-36.1% (inactive)"}
{"smiles": "O=C(Nc1ccc2oc(-c3ccc4ccccc4c3)nc2c1)c1cccs1", "Potency": "5.17 µM (active)"}
{"smiles": "COc1ccccc1NC(=O)COC(=O)CNC(=O)C1CCCCC1", "activity, positive = re-replication": "2.67% (inactive)"}
{"smiles": "CCOc1ccc(S(=O)(=O)N2CCN(C(=O)c3oc4ccccc4c3C)CC2)cc1", "activity, positive = re-replication": "4.12% (inactive)"}
{"smiles": "O=C(CN1C(=O)NC2(CCCCCC2)C1=O)Nc1ccc([N+](=O)[O-])cc1", "activity, positive = re-replication": "2.08% (inactive)"}
{"smiles": "O=C(CCN1CCc2ccccc2C(O)(c2ccccc2)C1)c1ccc2c(c1)OCCO2", "note": "(configuration not stated)", "Potency": "6.51 µM (active)"}
{"smiles": "Cc1cc(NC(=O)COc2ccc(Cl)cc2Cl)n(CCC#N)n1", "activity, positive = re-replication": "-12.1% (inactive)"}
{"smiles": "Cc1noc(C)c1NC(=O)Nc1ccc2c(c1)C(=O)N([C@H](C)CO)C[C@H](C)[C@@H](CN(C)C(=O)Nc1ccc(C(F)(F)F)cc1)O2", "activity, positive = re-replication": "0.503% (inactive)"}
{"smiles": "O=C(/C=C\\c1ccc2c(c1)OCO2)NC1(C(=O)Nc2ccc3c(c2)OCCO3)CCCCC1", "activity, positive = re-replication": "9.05% (inactive)"}
{"smiles": "O=C(CCl)Nc1ccc(Sc2ccc(NC(=O)CCl)cc2)cc1", "Potency": "6.51 µM (active)"}
{"smiles": "NC(=O)C1CCN(C(=O)c2ccc(F)c(S(=O)(=O)N3CCOCC3)c2)CC1", "activity, positive = re-replication": "-3.07% (inactive)"}
{"smiles": "CCOC(=O)N1CCN(C(=O)c2ccccc2N(Cc2ccccc2)S(=O)(=O)c2ccc(OC)cc2)CC1", "Potency": "13 µM (active)"}
{"smiles": "O=C(Nc1nnc(SCc2c(Cl)cccc2Cl)s1)C1CCCO1", "note": "(configuration not stated)", "Potency": "11.6 µM (active)"}
{"smiles": "O=C1NC(c2ccncc2)Nc2sc3c(c21)CCCC3", "note": "(configuration not stated)", "activity, positive = re-replication": "11.3% (inactive)"}
{"smiles": "COc1ccc(C(CNC(=O)c2cc(S(=O)(=O)Nc3cccc(C)c3)ccc2C)N2CCCC2)cc1", "note": "(configuration not stated)", "activity, positive = re-replication": "14.7% (inactive)"}
{"smiles": "CCN(CC)C(=O)[C@H]1CC(CC(=O)NCc2ccco2)C(=O)N2CCc3c([nH]c4ccccc34)[C@]12C", "note": "(some centres not stated)", "activity, positive = re-replication": "2.25% (inactive)"}
{"smiles": "CCOC(=O)C(CO)NC(=O)C1(NC(C)=O)CCCC1", "note": "(configuration not stated)", "activity, positive = re-replication": "-0.0355% (inactive)"}
{"smiles": "CCCc1cc(=O)oc2cc(OCC(=O)Nc3ccc(CN4CCOCC4)cc3)c(Cl)cc12", "activity, positive = re-replication": "0.913% (inactive)"}
{"smiles": "C=CC[C@@H](CC(=O)N[C@@H](CO)Cc1ccccc1)C(=O)N[C@H](COC(=O)[C@H](CC=C)CC(=O)OC(C)(C)C)Cc1ccccc1", "activity, positive = re-replication": "-10.2% (inactive)"}
{"smiles": "CCOC(=O)[C@H]1[C@H]2COc3ccc(Br)cc3[C@@H]2N2C(=O)CN(C)C(=O)[C@@]12C", "activity, positive = re-replication": "46.2% (inactive)"}
{"smiles": "COc1ccc(/C=C2\\N=C3CCCN3C2=O)cc1", "activity, positive = re-replication": "1.17% (inactive)"}
{"smiles": "CCOC(=O)C1=CN(Cc2ccc(Br)cc2)S(=O)(=O)N(C)C1C", "note": "(configuration not stated)", "activity, positive = re-replication": "-10.6% (inactive)"}
{"smiles": "CC(C)N(Cc1nnc(-c2ccccc2Br)o1)C(=O)c1cc(Cl)nc2ccccc12", "activity, positive = re-replication": "-0.578% (inactive)"}
{"smiles": "COc1cc(/C=C/CNC[C@H]2O[C@@H](n3cnc(C(N)=O)n3)[C@H](O)[C@@H]2O)ccc1O", "activity, positive = re-replication": "-3.55% (inactive)"}
{"smiles": "Cc1cccc(NC(=O)c2sc3nc4c(c(-c5ccco5)c3c2N)CCC4)c1", "Potency": "13 µM (active)"}
{"smiles": "CCC1=Nc2cc(C(=O)NCCN3CCCC3)ccc2Sc2ccc(C)cc21", "activity, positive = re-replication": "17% (inactive)"}
{"smiles": "Cc1c(CCC(=O)O)c(=O)oc2cc3occ(-c4ccccc4)c3cc12", "activity, positive = re-replication": "-9.98% (inactive)"}
{"smiles": "O=C(Nc1ccc(Cl)cc1)c1cc2nc(C3CC3)cc(C(F)(F)F)n2n1", "Potency": "16.4 µM (active)"}
{"smiles": "S=C(Nc1cccc(Cl)c1)Nc1ccc2cn[nH]c2c1", "activity, positive = re-replication": "-1.25% (inactive)"}
{"smiles": "CC(=O)Nc1ccc(S(=O)(=O)Nc2nc(-c3ccc(C(C)(C)C)cc3)cs2)cc1", "activity, positive = re-replication": "-4.78% (inactive)"}
{"smiles": "COc1ccc(N(Cc2cc3cc(OC)ccc3[nH]c2=O)S(C)(=O)=O)cc1", "activity, positive = re-replication": "2.63% (inactive)"}
{"smiles": "Cc1cc(C)nc(N/N=C/c2ccncc2)n1", "activity, positive = re-replication": "-13.2% (inactive)"}
{"smiles": "CCN(CC(=O)Nc1ccc(OC)cc1)C(=O)CSCc1ccc(C)cc1", "activity, positive = re-replication": "4.68% (inactive)"}
{"smiles": "COC1=CC(=O)OC(C)(c2ccccc2)C1", "note": "(configuration not stated)", "activity, positive = re-replication": "-7.01% (inactive)"}
{"smiles": "CC(C)c1ccc(S(=O)(=O)N2CCN(C(C)C(=O)NC3CCCC3)CC2)cc1", "note": "(configuration not stated)", "activity, positive = re-replication": "18.7% (inactive)"}
